The values that follow come from PubChem BioAssay.

Usually inhibition stands for the drop in the measured response relative to a control, in per cent.

Molecules are shown by their SMILES. The list shows a part of the results. Active and inactive are the calls of the source.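 Rule for the calls, unless noted: active = reconfirmed compounds whose average cytotoxicity reaches 50% or more; inactive = the rest.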

System in the first assay: not listed separately
Nature of the assay: PPC-1 cell viability loss – ATP content luminescence, cytotoxicity control for TRAIL apoptosis potentiator project, confirmation (AID 1447).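 Note: 0% = DMSO-treated cells and 100% = wells holding medium but no cells.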 Particulars: PPC-1 viability, ATPlite luminescence, overnight; at 5 µM; hits give high values. (Cellular ATP, detected with luciferase, serves as a proxy for viable cell number.)
As for `O=C(c1ccc(F)cc1)n1c(=S)nc2ccccn21`, the cytotoxicity was 81.2% (active).
With `CNC(=O)COC(=O)c1cc(-c2ccc(OC)cc2)nc2ccccc12`, the cytotoxicity was 36.3% (inactive).
The same measure, in the same setting: next, `Cc1nc(-c2ccc(Cl)cc2)sc1C(=O)NN`: 57.2% (active); `Cn1c(C(=O)NCCCN2CCN(c3cccc(Cl)c3)CC2)cc2c(=O)n(C)c3ccccc3c21`: 15% (inactive).
The same measure, in the same setting: under `O=C(Nc1ccn(Cc2ccccc2)n1)c1cccc(F)c1` stands 39.6% (inactive); under `COc1ccc(C2C(C#N)=C(/N=C/N3CCOCC3)OC3=C2C(=O)CC(C)(C)C3)cc1OC` (stereo unspecified), 2.1% (inactive).
`C=CCn1c(C)cc(C2=NNC(=NCC)SC2)c1C`: the cytotoxicity is 88% (active).
On the same count and under the same terms, under `CCOc1ccc(NC(=O)NNC(=O)c2ccc(Cl)cc2Cl)cc1` stands -11.6% (inactive); under `Cc1cc2c(=O)n(C)c(SCC(=O)c3cc4ccccc4o3)nc2s1`, -5.6% (inactive); under `Cc1ccc(-n2nc3cc(C)c(NC(=O)c4cccnc4)cc3n2)cc1`, 34.7% (inactive).
Still for that read-out and setting: next, `CCOC(=O)C1C(=O)OC2(CCCC2)C1C(=O)OCC` (stereo unspecified): -4.2% (inactive).
As for `N/C(=N\OC(=O)c1ccc([N+](=O)[O-])cc1)c1ccccn1`, the cytotoxicity is 11.3% (inactive).
In the case of `Clc1cccc(-c2nc3nc4ccccc4nc3n2Cc2ccco2)c1`, the cytotoxicity is -6% (inactive).
On the same count and under the same terms, under `COc1cccc(/C=C/C(=O)Nc2ccc3c(c2)OCCO3)c1` stands 48.7% (inactive); under `Cn1c(=O)n(C)c2cc(S(=O)(=O)N3CCCc4ccccc43)ccc21`, 14.1% (inactive).
Same read-out and setting: next, `O=C(NCC12CC3CC(C1)CC(CNC(=O)N1CCCC1)(C3)C2)N1CCCC1`: -1.2% (inactive); `O=C(CSc1nnc(-c2ccc([N+](=O)[O-])cc2)o1)Nc1ccccn1`: 57% (active); `c1ccc2cc3c(NCCN4CCOCC4)ccnc3cc2c1`: 18% (inactive).
The same measure, in the same setting: under `Cc1cc(C)nc(Nc2n[nH]c(-c3ccccc3N)n2)n1` stands 37.6% (inactive).
On to `CC(Nc1nc(N2CCCC2)nc2ccccc12)c1ccccc1` (stereo unspecified), for which the cytotoxicity was 8.3% (inactive).
The same measure, in the same setting: under `O=C(CN1C(=O)c2ccccc2S1(=O)=O)N1CCc2ccccc21` stands 46.8% (inactive).
Regarding `Cc1ccc(NC(=O)CS(=O)CC(=O)N(c2ccccc2)C(C)C(=O)NC2CCCC2)cc1` (stereo unspecified), the cytotoxicity was 14.8% (inactive).
In the case of `COc1ccc(-c2cc(C(=O)n3cnc4ccccc43)c3ccccc3n2)cc1`, the cytotoxicity was 33.1% (inactive).
With `CCCC(=O)Nc1nnc(CC(=O)OCC)s1`, the cytotoxicity was -5.4% (inactive).
The same measure, in the same setting: next, `COc1ccc(C(=O)/C=C/Nc2ccccn2)cc1`: 76.8% (active); `CCOc1ccc(-c2ccc(SCC(=O)N3CCOCC3)nn2)cc1`: 57.7% (active).
In the case of `O=C(Nc1cccc(O)c1)c1ccc(C(=O)c2ccccc2)o1`, the cytotoxicity was 18.6% (inactive).
On the same count and under the same terms, next, `CNC(=O)CSc1nnc(CCc2ccccc2)n1-c1ccccc1`: 0.9% (inactive); `CS(=O)(=O)N1CCN(C(=O)c2cc3ccccc3oc2=O)CC1`: 9.4% (inactive).
The same measure, in the same setting: under `CS(=O)(=O)N(CC(=O)N1CCOCC1)c1ccc2c3c(cccc13)CC2` stands -7.5% (inactive); under `COC(=O)c1nc(NC(=O)c2ccc(Cl)cc2)n[nH]1`, 12.1% (inactive); under `CCCCCCCCn1c2c(c(=N)c3c1CCC3)CCCC2`, 42.7% (inactive).
Consider `OCCNc1nc2ccccc2n1-c1ncnc2sc3c(c12)CCC3`, for which the cytotoxicity is -17.2% (inactive).
Same read-out and setting: next, `O=C(O)CCCC(=O)Nc1ccccc1-n1ccnc1`: -3.3% (inactive); `COc1ccc(-c2cc(C(=O)NCc3ccco3)no2)cc1OC`: 17.4% (inactive).
Same read-out and setting: under `CCOc1cc(N2CCOCC2)c(OCC)cc1NC(=O)c1cc(C)nc2ccccc12` stands -9.1% (inactive); under `COc1cc(NS(=O)(=O)c2ccc(NC(C)=O)cc2)cc(OC)c1`, -8.5% (inactive); under `O=C(O)c1ccc(N/N=C/c2cn(-c3ccccc3)nc2-c2cccs2)cc1`, 85.2% (active).
On the same count and under the same terms, next, `CCOC(=O)c1c(C)[nH]c2c1-c1ccccc1C(=O)C2=O`: 96.4% (active).

System in the next assay: not listed separately
Nature of the assay: lowers stimulated NF-kB luciferase signal in Jurkat – cell-based, luminescence, single concentration, T-cell NF-kB inhibitor project, confirmation (AID 435020;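 active = inhibition reaching about 45% at 4 µM in either replicate, limit read from the data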;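 note: plate controls were PMA/ionomycin stimulated DMSO wells for no effect and unstimulated DMSO wells for full effect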). Particulars: PMA/ionomycin-induced, 16 h, at 4 µM, hits give high values.
Consider `O=C(c1ccc(F)cc1)n1c(=S)nc2ccccn21`, for which the inhibition was -90.8% (inactive).
On to `C=CCn1c(C)cc(C2=NNC(=NCC)SC2)c1C`, for which the inhibition was 67.5% (active).
For `O=C(CN1C(=O)c2ccccc2S1(=O)=O)N1CCc2ccccc21`, the inhibition was 34.6% (inactive).
Same read-out and setting: next, `COc1ccc(C(=O)/C=C/Nc2ccccn2)cc1`: -78.9% (inactive); `CCCCCCCCn1c2c(c(=N)c3c1CCC3)CCCC2`: 75.5% (active); `O=C(O)c1ccc(N/N=C/c2cn(-c3ccccc3)nc2-c2cccs2)cc1`: -14.3% (inactive).

In a further assay the target is Sentrin-specific protease 8 (Homo sapiens) (UniProt Q96LD8). Nature of the assay: human SENP8 peptidase blockers, hit retest – biochemical, luminescence, single concentration, confirmation (AID 488912;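 active = mean inhibition across replicates above about 50%, limit read from the data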). Particulars: Recombinant SENP8, Z-RLRGG-aminoluciferin luminescence, 60 min; at 12.5 µM; hits give high values.
Chain of Sentrin-specific protease 8 (Homo sapiens) (Q96LD8 whole entry, looked up): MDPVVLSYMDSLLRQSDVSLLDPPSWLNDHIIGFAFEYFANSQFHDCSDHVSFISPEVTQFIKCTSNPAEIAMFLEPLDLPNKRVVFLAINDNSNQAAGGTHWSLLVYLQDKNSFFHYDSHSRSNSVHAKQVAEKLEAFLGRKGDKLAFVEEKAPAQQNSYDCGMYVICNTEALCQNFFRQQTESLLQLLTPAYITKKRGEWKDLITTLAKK
`O=C(c1ccc(F)cc1)n1c(=S)nc2ccccn21`: the inhibition is 16.3% (inactive).
`C=CCn1c(C)cc(C2=NNC(=NCC)SC2)c1C`: the inhibition was -3.3% (inactive).
On to `COc1ccc(C(=O)/C=C/Nc2ccccn2)cc1`, for which the inhibition is 97.4% (active).

For another assay, the target named is Sentrin-specific protease 6 (Homo sapiens) (UniProt Q9GZR1). Nature of the assay: inhibition of human SENP6 catalytic domain – biochemical, luminescence, single concentration, confirmation (AID 488915;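 active = mean inhibition above about 50% in the one-dose retest, limit read from the data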). The conditions noted are these: recombinant SENP6, Z-RLRGG-aminoluciferin luminescence; at 12.5 µM; hits give high values.
Chain of Sentrin-specific protease 6 (Homo sapiens) (Q9GZR1 628-1112 limits assumed): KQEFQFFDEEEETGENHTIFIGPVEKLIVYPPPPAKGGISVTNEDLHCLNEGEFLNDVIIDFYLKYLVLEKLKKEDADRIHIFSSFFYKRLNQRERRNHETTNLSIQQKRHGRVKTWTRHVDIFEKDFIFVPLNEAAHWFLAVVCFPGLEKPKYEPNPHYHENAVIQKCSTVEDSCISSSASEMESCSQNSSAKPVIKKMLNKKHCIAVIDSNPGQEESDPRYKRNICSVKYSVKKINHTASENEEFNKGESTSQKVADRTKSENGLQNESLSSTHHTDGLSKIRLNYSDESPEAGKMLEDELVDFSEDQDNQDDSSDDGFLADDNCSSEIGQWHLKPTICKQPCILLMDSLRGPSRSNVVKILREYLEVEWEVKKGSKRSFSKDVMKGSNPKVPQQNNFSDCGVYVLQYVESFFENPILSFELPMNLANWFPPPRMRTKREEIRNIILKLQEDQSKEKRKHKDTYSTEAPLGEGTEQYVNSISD
In the case of `O=C(c1ccc(F)cc1)n1c(=S)nc2ccccn21`, the inhibition is 14.2% (inactive).
The same measure, in the same setting: under `C=CCn1c(C)cc(C2=NNC(=NCC)SC2)c1C` stands 1% (inactive); under `COc1ccc(C(=O)/C=C/Nc2ccccn2)cc1`, 98% (active).
